Source: PubChem BioAssay (National Center for Advancing Translational Sciences (NCATS))
In the library only some 2.8% were active in any assay of this set; here they are far more common.
IP6K1 inhibitor – IP6K1 kinase inhibition | Q92551 | IP6K1 kinase, ADP-Glo luminescence, 2 h; stronger effect = lower value | activity change, % (series mostly up to about 58 µM) | hit rate 0.81% among 140,000 | AID 1645851; in the data active = activity change below about -25%; also: % is scaled to controls: 0 for no effect and ±100 for the full control effect
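ADP-Glo luminescence measures ADP made by human IP6K1 during a 2 h RT reaction with ATP/IP6 (mix at 1.3 mM/130 uM); top library doses 57.5 and 19.1 uM final.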
KDM5B inh – blocks human KDM5B histone demethylase activity; hit rate 2.6% among 220,000; KDM5B demethylase, FDH-coupled NADH fluorescence (FDH is formaldehyde dehydrogenase); AID 1347165; Potency, µM (top dose mostly 57.7 µM), hits mostly inhibitors; active = well fitted inhibition curve with a large enough effect; inconclusive = small, poorly fitted or top-dose-only effect; inactive = no such curve, though single readings can be large or run the other way; also: potency is read from the fitted curve at half-maximal effect; 0% is about no effect; nearly all actives have a fitted effect of over 70% in size
Target sequence (Q9UGL1 whole entry, looked up): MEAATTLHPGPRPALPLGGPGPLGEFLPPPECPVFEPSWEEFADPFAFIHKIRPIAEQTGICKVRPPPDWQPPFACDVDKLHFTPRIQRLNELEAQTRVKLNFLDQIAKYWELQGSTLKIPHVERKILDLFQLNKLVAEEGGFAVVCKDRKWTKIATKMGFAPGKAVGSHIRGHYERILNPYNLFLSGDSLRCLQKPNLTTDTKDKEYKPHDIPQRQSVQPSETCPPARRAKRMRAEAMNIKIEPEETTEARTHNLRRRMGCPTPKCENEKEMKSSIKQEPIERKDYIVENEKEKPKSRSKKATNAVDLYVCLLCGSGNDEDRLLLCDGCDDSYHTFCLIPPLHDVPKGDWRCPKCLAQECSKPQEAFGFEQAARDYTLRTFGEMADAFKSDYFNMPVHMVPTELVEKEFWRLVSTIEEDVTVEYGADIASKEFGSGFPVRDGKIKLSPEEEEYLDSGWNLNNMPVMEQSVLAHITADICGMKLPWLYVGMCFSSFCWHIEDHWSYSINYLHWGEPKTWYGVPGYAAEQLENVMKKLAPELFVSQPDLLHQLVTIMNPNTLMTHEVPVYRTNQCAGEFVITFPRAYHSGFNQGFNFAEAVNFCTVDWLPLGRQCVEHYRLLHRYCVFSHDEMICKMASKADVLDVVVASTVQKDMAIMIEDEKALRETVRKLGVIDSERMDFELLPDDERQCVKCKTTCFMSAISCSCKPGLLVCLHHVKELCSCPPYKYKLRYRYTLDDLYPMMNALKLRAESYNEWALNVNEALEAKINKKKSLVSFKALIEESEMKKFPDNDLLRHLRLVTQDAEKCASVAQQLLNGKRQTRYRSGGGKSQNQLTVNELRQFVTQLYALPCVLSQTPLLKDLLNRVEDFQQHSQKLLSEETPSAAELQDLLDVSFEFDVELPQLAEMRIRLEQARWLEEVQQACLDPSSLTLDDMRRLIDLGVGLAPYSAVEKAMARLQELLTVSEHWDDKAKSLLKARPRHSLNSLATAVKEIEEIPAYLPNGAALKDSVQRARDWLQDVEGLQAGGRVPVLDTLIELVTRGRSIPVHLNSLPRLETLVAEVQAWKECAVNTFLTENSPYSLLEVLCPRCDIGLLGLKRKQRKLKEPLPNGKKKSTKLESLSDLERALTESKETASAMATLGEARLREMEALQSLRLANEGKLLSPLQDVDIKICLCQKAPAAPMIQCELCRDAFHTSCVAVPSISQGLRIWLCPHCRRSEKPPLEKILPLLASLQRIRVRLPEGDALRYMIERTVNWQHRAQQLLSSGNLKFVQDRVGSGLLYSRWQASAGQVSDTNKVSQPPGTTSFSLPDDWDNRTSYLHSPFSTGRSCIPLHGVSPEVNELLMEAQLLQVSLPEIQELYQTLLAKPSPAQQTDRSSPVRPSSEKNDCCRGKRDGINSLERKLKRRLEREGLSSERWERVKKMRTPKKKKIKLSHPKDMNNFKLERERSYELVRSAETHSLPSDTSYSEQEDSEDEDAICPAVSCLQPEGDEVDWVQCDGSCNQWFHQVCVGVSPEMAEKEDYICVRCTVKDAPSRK
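Measured: NADH fluorescence change, 30 min, RT. System: KDM5BΔAP 200 nM final, H3K4me3 peptide, α-KG, Fe(II), ascorbate, NAD⁺ plus FDH, pH 7.5 HEPES. Compounds: titrated, 10 min pre-incubation with enzyme.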
* marks the source's active call; other numbers are inactive results.

CC(C)c1nc2nccc(-c3ccc(F)cc3)n2n1 was read as IP6K1 inhibitor 7.3 and KDM5B inh 28.2µM*.
CCOc1ccc(CC(=O)N2CCC3(CC2)N=C(c2ccc(Cl)cc2)NO3)cc1 was read as IP6K1 inhibitor -12.7 and KDM5B inh 15.8µM*.
For Cn1c(=O)c2c(nc(N3CCC(Cc4ccccc4)CC3)n2CC(=O)O)n(C)c1=O the results were KDM5B inh inactive.
`CC(NC1CC1)c1ccc2ccccc2c1` (configuration not stated) gave KDM5B inh inactive.
CC(C)(C)OC(=O)N1CC(Nc2ccccc2O)C1 was read as IP6K1 inhibitor -5.3 and KDM5B inh 100µM*.
For COc1ccccc1CC(=O)N1CCc2c(nc[nH]c2=O)C1 the results were IP6K1 inhibitor 24.3 and KDM5B inh inactive.
Screening C=CCO[C@@H]1CCN2C(=O)c3cc(-c4ccc(F)cc4F)ccc3NC(=O)[C@H]12 returned IP6K1 inhibitor -5.0 and KDM5B inh inconclusive.
For O=C(c1nc(-c2cccc(C(F)(F)F)c2)c2cnccn12)N1CCN(c2ncccn2)CC1 the results were IP6K1 inhibitor 0.0 and KDM5B inh 28.2µM*.
O=C(C1CCCN1c1nccc(Nc2ccccc2F)n1)N1CCN(Cc2ccccc2)CC1 (configuration not stated) was read as IP6K1 inhibitor -7.5.
O=C(NCCO)c1ccc(-c2ncc3cnc(C4=CCOCC4)cn23)cc1 was read as IP6K1 inhibitor -13.7 and KDM5B inh 31.6µM*.
Screening COc1cc(F)cc(-c2cnc3[nH]cc(CC(=O)NCc4cccnc4)c3c2)c1 returned IP6K1 inhibitor -22.4 and KDM5B inh inconclusive.
For CC(C)(C)C(=O)N1CCC[C@@H]1C(=O)N1CCCC(c2nc3ccncc3[nH]2)C1 (some centres not stated) the results were IP6K1 inhibitor 9.1.
Screening CC1(C)[C@H](Cc2cc(COC(=O)c3cccs3)on2)C[C@@H]1NC(=O)c1cccs1 returned IP6K1 inhibitor 14.4 and KDM5B inh inactive.
Cc1nn(-c2ccccc2)c2c1C(C(C)C)N(C1CCN(C(=O)c3ccc(C(F)(F)F)cc3)C1)C2=O (configuration not stated) was read as IP6K1 inhibitor -1.3.
O=C1NC(=NC2CCCC2)C2(CCCN(CC3CCCCC3)C2)N1c1cc(F)cc(F)c1 (configuration not stated) was read as IP6K1 inhibitor -11.4 and KDM5B inh inconclusive.
`N#Cc1cccc(NC(=O)N2CCc3nc4cc[nH]n4c(=O)c3C2)c1` gave IP6K1 inhibitor 0.0 and KDM5B inh inconclusive.
For CCC1Oc2ccc(NC(=O)COC)cc2CN(Cc2ccc(Cl)cc2)C1=O (configuration not stated) the results were IP6K1 inhibitor -7.0 and KDM5B inh inactive.
Screening COc1ccc(CC(=O)N[C@H]2[C@H](O)[C@H](O)C[C@@H]2c2ccc(C(F)(F)F)nc2)cc1 returned IP6K1 inhibitor 0.6 and KDM5B inh inactive.
Screening O=C(C1CCCN1C(=O)c1ccccc1)N1CCC(N2CCCC2=O)CC1 (configuration not stated) returned IP6K1 inhibitor 8.5.
Screening CC(C)(C)OC(=O)NCCCNC(=O)[C@@H]1CCCN1c1ccnc2ccnn12 returned IP6K1 inhibitor 6.7.
Screening Cc1ccc(Nc2ccnc(N3CCC(C(=O)N4CCC(Cc5ccccc5)CC4)CC3)n2)cc1 returned IP6K1 inhibitor -12.3.
`COc1ccc2c3c1CN(C(=O)COc1ccccc1)CC3=CC(C)(C)CO2` gave IP6K1 inhibitor 10.4.
Cc1ccc(C)c(C(=O)NCCn2ccn3nc(-c4cc(C)ccc4C)cc3c2=O)c1 was read as IP6K1 inhibitor -0.4 and KDM5B inh 31.6µM*.
Screening CC1(C(=O)NCc2cccnc2)CN(Cc2ccccc2)Cc2ccc(N3CCOCC3)nc21 (configuration not stated) returned IP6K1 inhibitor 7.3 and KDM5B inh 25.1µM*.
COc1ccc(C(=O)NC2CCN(Cc3cccc(-c4ccc(F)c(F)c4)c3)CC2)cc1 was read as IP6K1 inhibitor -7.1.
`COc1ccccc1CNC(=O)CCC[C@H]1NC[C@@H]2C[C@H]1CN(Cc1ccccc1)C2` gave IP6K1 inhibitor -14.7 and KDM5B inh 4.47µM*.
For Cc1cccc(-c2nc3cc(NC(=O)c4cccc([N+](=O)[O-])c4C)ccc3o2)c1 the results were KDM5B inh inactive.
For O=C(Nc1ccc(Cl)cc1)N1CCCC(C(=O)N2CCC(N3CCCC3=O)CC2)C1 (configuration not stated) the results were IP6K1 inhibitor 0.9.
For O=C(CCC[C@@H]1[C@H]2CCCN3CCC[C@@H](CN1Cc1ccccc1)[C@@H]23)N1CCCC1 the results were IP6K1 inhibitor -5.5 and KDM5B inh inactive.
For CC(C)CN1CCN(C2CCOC3(CCN(C(=O)Cc4cccc(F)c4)CC3)C2)CC1 (configuration not stated) the results were IP6K1 inhibitor 19.8.
`O=C1NCCN2CC3(CCN(C(=O)Nc4ccc5c(c4)OCCO5)CC3)CC12` (configuration not stated) gave IP6K1 inhibitor -6.0 and KDM5B inh 25.1µM*.
Screening O=C(c1ccc(C(F)(F)F)cc1)N1CCC(C(=O)N2CCC(N3CCOC3=O)CC2)CC1 returned IP6K1 inhibitor -5.0.
O=C(NCCN[S+](=O)([O-])c1cccc(C(F)(F)F)c1)c1cccc(-c2ccsc2)c1 was read as IP6K1 inhibitor -4.4.
`CNC(=O)c1cc2cc(-c3c(C)noc3C)nc(-c3cccc(CO)c3)c2o1` gave IP6K1 inhibitor -0.1 and KDM5B inh 35.5µM*.
CCOC(=O)[C@H]1C[C@]2(CCCCN(CCOC)C2=O)N(C(=O)Cc2ccc(F)cc2)[C@H]1c1ccccc1 was read as IP6K1 inhibitor 10.6.
For COc1cc(/C=C(\C#N)C(=O)c2ccc(C)cc2)ccc1OCc1ccc(Cl)cc1Cl the results were KDM5B inh inactive.
For O=C(c1cc(-c2ccc(Cl)cc2Cl)c2nncn2n1)N1CCOCC1 the results were IP6K1 inhibitor 5.2 and KDM5B inh 79.4µM*.
`CC1(C(=O)N2CCOCC2)CN(Cc2ccccc2)Cc2ccc(Nc3ccccc3)nc21` (configuration not stated) gave IP6K1 inhibitor -5.2 and KDM5B inh 28.2µM*.
Screening COc1ccccc1CNC(=O)C1CCCN(c2nccc(Nc3ccccc3OC)n2)C1 (configuration not stated) returned IP6K1 inhibitor 4.5.
`COCCNC(=O)C1(C)CN(C)Cc2ccc(Nc3cccc(OC)c3)nc21` (configuration not stated) gave IP6K1 inhibitor 10.4 and KDM5B inh inconclusive.
Screening CN(C)c1cc(=O)c2ccnc(-c3ccccc3Oc3ccccc3)c2o1 returned IP6K1 inhibitor -11.2 and KDM5B inh 35.5µM*.
`COc1ccc(-c2nc(C)nc3c2CN(Cc2ccc(NC(C)=O)cc2)CC3)cc1` gave IP6K1 inhibitor 7.8 and KDM5B inh 22.4µM*.
O=C(NC1CC(c2cc(N3CCC(O)C3)ncn2)C1)c1ccoc1 (configuration not stated) was read as IP6K1 inhibitor 12.5 and KDM5B inh inactive.
For Cn1ncc2c(C(=O)Nc3ccc(Cl)cc3)cc(-c3cccc(F)c3)nc21 the results were IP6K1 inhibitor 2.5.
`O=c1cc(-c2cccnc2)oc2c(-c3cn[nH]c3)nccc12` gave IP6K1 inhibitor -17.7 and KDM5B inh inconclusive.
For COc1ccccc1C(=O)NC1CCN(Cc2ccc(-c3cc(F)ccc3OC)cc2)C1 (configuration not stated) the results were IP6K1 inhibitor 4.2.
